In PubChem BioAssay (NCI):
About 79,000 compounds went through this panel and 15% of them were active in at least one assay; those are over-represented in the sample as a whole. A number with no mark means an inactive call. The source made the active and inactive calls. Cut-off read from the data, not from the text of the source: active = growth inhibition above about 70%; inactive = the rest.

How the values were obtained:
[1] = NCI Yeast Anticancer Drug Screen. Data for the rad52 strain (AID 147);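 note: 0% = growth of vehicle-treated control cultures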; conditions: S. cerevisiae rad52 mutant growth inhibition, hits give high values
Procedure, shortened: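 The repair-mutant yeast strain was incubated with compounds, then growth was read and inhibition derived relative to vehicle.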

[2] = NCI Yeast Anticancer Drug Screen. Data for the wt1 strain (AID 149);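 note: 0% = growth of vehicle-treated wt1 cultures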; conditions: S. cerevisiae wt1 strain (SPY 50644) growth inhibition, hits give high values
Procedure, shortened: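 Vehicle-normalised growth inhibition; strain wt1; compound exposure.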

[3] = NCI Yeast Anticancer Drug Screen. Data for the rad50EPP+ strain (AID 151);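 note: 0% = growth of vehicle-treated control cultures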; conditions: S. cerevisiae rad50 mutant strain, hits give high values
Procedure, shortened: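 Vehicle-normalised growth inhibition; rad50EPP+ yeast strain, altered in DNA damage repair, compound-treated.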

[4] = NCI Yeast Anticancer Drug Screen. Data for the mgt1 strain (AID 153); conditions: S. cerevisiae mgt1 mutant growth inhibition, hits give high values
Procedure, shortened: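 Vehicle-normalized growth inhibition is determined in mgt1 yeast, a strain selected for a defined alteration in DNA repair or cell cycle control.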

[5] = NCI Yeast Anticancer Drug Screen. Data for the rad50 strain (AID 155);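 note: 0% = growth of vehicle-only cultures of the same strain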; conditions: S. cerevisiae rad50 strain growth inhibition, hits give high values
Procedure, shortened: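 A DNA repair-deficient yeast mutant serves as the test organism; compound-induced growth inhibition is calculated against vehicle-treated cells.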

[6] = NCI Yeast Anticancer Drug Screen. Data for the mec2-1 strain (AID 157); conditions: S. cerevisiae mec2-1 strain, hits give high values
Procedure, shortened: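 Mutant yeast (mec2-1) grown with compound; growth inhibition relative to vehicle control reported.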

[7] = NCI Yeast Anticancer Drug Screen. Data for the rad14 strain (AID 159);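 note: 0% = growth of vehicle-treated control cultures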; conditions: S. cerevisiae rad14 strain growth inhibition, hits give high values
Procedure, shortened: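 Vehicle-treated cultures served as the baseline for growth inhibition of a DNA repair-mutant yeast strain exposed to each compound.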

[8] = NCI Yeast Anticancer Drug Screen. Data for the sgs1 mgt1 strain (AID 161);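 note: 0% = growth of cultures given vehicle only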; conditions: S. cerevisiae sgs1 mgt1 strain, hits give high values
Procedure, shortened: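 Growth of a repair-deficient yeast mutant was monitored after compound treatment and expressed as inhibition relative to vehicle-treated cultures.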

[9] = NCI Yeast Anticancer Drug Screen. Data for the CLN2oe strain (AID 163);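 note: 0% = growth of vehicle-only control cultures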; conditions: S. cerevisiae CLN2oe strain, hits give high values
Procedure, shortened: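 Compounds are applied to yeast harbouring a defined cell-cycle control change; reduced growth compared with vehicle-treated controls gives the value.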

[10] = NCI Yeast Anticancer Drug Screen. Data for the cln2 rad14 strain (AID 165);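 note: 0% = growth equal to vehicle treated cultures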; conditions: S. cerevisiae cln2 rad14 strain, hits give high values
Procedure, shortened: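 Readout is yeast growth inhibition versus vehicle-treated controls, using a strain with cln2 and rad14 alterations exposed to compound.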

[11] = NCI Yeast Anticancer Drug Screen. Data for the bub3 strain (AID 167); conditions: S. cerevisiae bub3 mutant strain, hits give high values
Procedure, shortened: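 Inhibition values come from growth of compound-treated mutant yeast normalised to vehicle-treated controls.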

[12] = NCI Yeast Anticancer Drug Screen. Data for the wt2 strain (AID 169);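 note: 0% = growth of vehicle-treated yeast cultures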; conditions: S. cerevisiae wt2 strain growth inhibition, hits give high values
Procedure, shortened: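 Against vehicle-treated controls, the growth of yeast exposed to each compound was compared, and the inhibition was recorded.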

[13] = NCI Yeast Anticancer Drug Screen. Data for the mlh1 strain (AID 171);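 note: 0% = growth of vehicle-treated control cultures of the same strain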; conditions: S. cerevisiae mlh1 strain growth inhibition, hits give high values
Procedure, shortened: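 Measured: yeast growth. Reference: vehicle-treated controls. Organism: strain with a defined alteration affecting DNA damage repair or cell cycle control, treated with compound.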

[14] = NCI Yeast Anticancer Drug Screen. Data for the sgs1 strain (AID 173);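 note: 0% = growth of vehicle-only control cultures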; conditions: S. cerevisiae sgs1 mutant, hits give high values
Procedure, shortened: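 Each compound was added to cultures of the altered yeast strain. Growth was recorded, and inhibition was derived by comparison with vehicle controls.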

[15] = NCI Yeast Anticancer Drug Screen. Data for the mlh1 rad18 strain (AID 175); conditions: S. cerevisiae mlh1 rad18 strain growth inhibition, hits give high values
Procedure, shortened: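 Genetically defined yeast (DNA repair-deficient) exposed to compounds; growth inhibition determined relative to vehicle.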

[16] = NCI Yeast Anticancer Drug Screen. Data for the rad18 strain (AID 177); conditions: S. cerevisiae rad18 mutant growth inhibition, hits give high values
Procedure, shortened: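 Vehicle-treated cultures served as the baseline for scoring compound-induced growth inhibition in DNA-repair-mutant yeast.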

[17] = at 5.0 µM (retest, dose inferred, filed as 0.5)
[18] = at 50.0 µM (retest, dose inferred, filed as 5.0)

## COC(=O)/C=C(/C(=O)OC)C(Cl)(Cl)Cl
[1]; at 1.2 µM
  growth inhibition: -32%
[1]; at 3.7 µM
  growth inhibition: 7%
[1]; at 11.0 µM
  growth inhibition: 47%
[1]; at 33.0 µM
  growth inhibition: 97% (active)
[1]; at 100.0 µM
  growth inhibition: 100% (active)
[2]; at 1.2 µM
  growth inhibition: -1%
[2]; at 3.7 µM
  growth inhibition: 4%
[2]; at 11.0 µM
  growth inhibition: 34%
[2]; at 33.0 µM
  growth inhibition: 84% (active)
[2]; at 100.0 µM
  growth inhibition: 100% (active)
[3]; at 1.2 µM
  growth inhibition: 4%
[3]; at 3.7 µM
  growth inhibition: -9%
[3]; at 11.0 µM
  growth inhibition: 24%
[3]; at 33.0 µM
  growth inhibition: 61%
[3]; at 100.0 µM
  growth inhibition: 84% (active)
[4]; at 1.2 µM
  growth inhibition: 3%
[4]; at 3.7 µM
  growth inhibition: -3%
[4]; at 11.0 µM
  growth inhibition: 5%
[4]; at 33.0 µM
  growth inhibition: 59%
[4]; at 100.0 µM
  growth inhibition: 99% (active)
[5]; at 1.2 µM
  growth inhibition: 1%
[5]; at 3.7 µM
  growth inhibition: 4%
[5]; [17]
  growth inhibition: 14%
[5]; at 11.0 µM
  growth inhibition: 33%
[5]; at 33.0 µM
  growth inhibition: 93% (active)
[5]; [18]
  growth inhibition: 88% (active)
[5]; at 50.0 µM
  growth inhibition: 44.8%
[5]; at 100.0 µM
  growth inhibition: 99% (active)
[6]; at 1.2 µM
  growth inhibition: 2%
[6]; at 3.7 µM
  growth inhibition: 2%
[6]; [17]
  growth inhibition: 7%
[6]; at 11.0 µM
  growth inhibition: 6%
[6]; at 33.0 µM
  growth inhibition: 44%
[6]; [18]
  growth inhibition: 96% (active)
[6]; at 50.0 µM
  growth inhibition: 22.1%
[6]; at 100.0 µM
  growth inhibition: 98% (active)
[7]; at 1.2 µM
  growth inhibition: 6%
[7]; at 3.7 µM
  growth inhibition: 18%
[7]; at 11.0 µM
  growth inhibition: 64%
[7]; at 33.0 µM
  growth inhibition: 96% (active)
[7]; at 100.0 µM
  growth inhibition: 100% (active)
[8]; [17]
  growth inhibition: 23%
[8]; [18]
  growth inhibition: 97% (active)
[8]; at 50.0 µM
  growth inhibition: 79.9% (active)
[9]; at 1.2 µM
  growth inhibition: -5%
[9]; at 3.7 µM
  growth inhibition: -3%
[9]; at 11.0 µM
  growth inhibition: 2%
[9]; at 33.0 µM
  growth inhibition: 45%
[9]; at 100.0 µM
  growth inhibition: 99% (active)
[10]; [17]
  growth inhibition: 9%
[10]; [18]
  growth inhibition: 95% (active)
[10]; at 50.0 µM
  growth inhibition: 67.5%
[11]; at 1.2 µM
  growth inhibition: -4%
[11]; at 3.7 µM
  growth inhibition: 6%
[11]; [17]
  growth inhibition: -3%
[11]; at 11.0 µM
  growth inhibition: 23%
[11]; at 33.0 µM
  growth inhibition: 81% (active)
[11]; [18]
  growth inhibition: 94% (active)
[11]; at 50.0 µM
  growth inhibition: -0.7%
[11]; at 100.0 µM
  growth inhibition: 100% (active)
[12]; at 1.2 µM
  growth inhibition: -1%
[12]; at 3.7 µM
  growth inhibition: 8%
[12]; at 11.0 µM
  growth inhibition: 33%
[12]; at 33.0 µM
  growth inhibition: 99% (active)
[12]; at 100.0 µM
  growth inhibition: 100% (active)
[13]; at 1.2 µM
  growth inhibition: -3%
[13]; at 3.7 µM
  growth inhibition: 2%
[13]; at 11.0 µM
  growth inhibition: 5%
[13]; at 33.0 µM
  growth inhibition: 84% (active)
[13]; at 100.0 µM
  growth inhibition: 99% (active)
[14]; at 1.2 µM
  growth inhibition: 6%
[14]; at 3.7 µM
  growth inhibition: 14%
[14]; at 11.0 µM
  growth inhibition: 69%
[14]; at 33.0 µM
  growth inhibition: 97% (active)
[14]; at 100.0 µM
  growth inhibition: 100% (active)
[15]; [17]
  growth inhibition: 70% (active)
[15]; [18]
  growth inhibition: 97% (active)
[15]; at 50.0 µM
  growth inhibition: 40.9%
[16]; at 1.2 µM
  growth inhibition: 38%
[16]; at 3.7 µM
  growth inhibition: 87% (active)
[16]; at 11.0 µM
  growth inhibition: 95% (active)
[16]; at 33.0 µM
  growth inhibition: 98% (active)
[16]; at 100.0 µM
  growth inhibition: 99% (active)

## NC1=NNC2(C(N)=N1)c1ccccc1-c1ccccc12
[1]; at 1.2 µM
  growth inhibition: -18%
[1]; at 3.7 µM
  growth inhibition: -14%
[1]; at 11.0 µM
  growth inhibition: -16%
[1]; at 33.0 µM
  growth inhibition: 16%
[1]; at 100.0 µM
  growth inhibition: 96% (active)
[2]; at 1.2 µM
  growth inhibition: 4%
[2]; at 3.7 µM
  growth inhibition: 3%
[2]; at 11.0 µM
  growth inhibition: -4%
[2]; at 33.0 µM
  growth inhibition: 12%
[2]; at 100.0 µM
  growth inhibition: 97% (active)
[3]; at 1.2 µM
  growth inhibition: 3%
[3]; at 3.7 µM
  growth inhibition: 7%
[3]; at 11.0 µM
  growth inhibition: 2%
[3]; at 33.0 µM
  growth inhibition: 44%
[3]; at 100.0 µM
  growth inhibition: 76% (active)
[4]; at 1.2 µM
  growth inhibition: 12%
[4]; at 3.7 µM
  growth inhibition: 6%
[4]; at 11.0 µM
  growth inhibition: 3%
[4]; at 33.0 µM
  growth inhibition: 30%
[4]; at 100.0 µM
  growth inhibition: 98% (active)
[5]; at 1.2 µM
  growth inhibition: -7%
[5]; at 3.7 µM
  growth inhibition: -12%
[5]; [17]
  growth inhibition: -32%
[5]; at 11.0 µM
  growth inhibition: -9%
[5]; at 33.0 µM
  growth inhibition: 32%
[5]; [18]
  growth inhibition: 93% (active)
[5]; at 50.0 µM
  growth inhibition: 86.2% (active)
[5]; at 100.0 µM
  growth inhibition: 94% (active)
[6]; at 1.2 µM
  growth inhibition: 11%
[6]; at 3.7 µM
  growth inhibition: 12%
[6]; [17]
  growth inhibition: -1%
[6]; at 11.0 µM
  growth inhibition: 11%
[6]; at 33.0 µM
  growth inhibition: 29%
[6]; [18]
  growth inhibition: 18%
[6]; at 50.0 µM
  growth inhibition: 71.9% (active)
[6]; at 100.0 µM
  growth inhibition: 96% (active)
[7]; at 1.2 µM
  growth inhibition: -18%
[7]; at 3.7 µM
  growth inhibition: -22%
[7]; at 11.0 µM
  growth inhibition: -25%
[7]; at 33.0 µM
  growth inhibition: 1%
[7]; at 100.0 µM
  growth inhibition: 97% (active)
[8]; [17]
  growth inhibition: -9%
[8]; [18]
  growth inhibition: 43%
[8]; at 50.0 µM
  growth inhibition: 64.5%
[9]; at 1.2 µM
  growth inhibition: 9%
[9]; at 3.7 µM
  growth inhibition: 15%
[9]; at 11.0 µM
  growth inhibition: 21%
[9]; at 33.0 µM
  growth inhibition: 39%
[9]; at 100.0 µM
  growth inhibition: 97% (active)
[10]; [17]
  growth inhibition: 3%
[10]; [18]
  growth inhibition: 57%
[10]; at 50.0 µM
  growth inhibition: 81% (active)
[11]; at 1.2 µM
  growth inhibition: 26%
[11]; at 3.7 µM
  growth inhibition: 25%
[11]; [17]
  growth inhibition: -27%
[11]; at 11.0 µM
  growth inhibition: 26%
[11]; at 33.0 µM
  growth inhibition: 38%
[11]; [18]
  growth inhibition: 54%
[11]; at 50.0 µM
  growth inhibition: 45.1%
[11]; at 100.0 µM
  growth inhibition: 97% (active)
